Data reported in PubChem BioAssay (NCATS).
Records with an inconclusive call do not appear. Entries that show only a call come without a potency. Activity calls are given as the source filed them. The call rests on the fitted dose curve; in most records, active means well fitted inhibition curve with a large enough effect; inconclusive means small, poorly fitted or top-dose-only effect; inactive means flat fitted curve, though single readings scatter.

target: Calcium and integrin-binding protein 1 (Homo sapiens) (UniProt Q99828); assay: Primary qHTS for Identification of Calcium Integrin Binding Protein 1 (CIB1) Competitor (AID 1508620); conditions: CIB1-GST / FITC-alphaIIb peptide fluorescence polarization; series mostly up to 114 µM;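 further: GST tagged CIB1 binding a fluorescein labelled alphaIIb integrin peptide tracer; top concentration of the series differs between compounds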
Sequence (Q99828 whole entry, looked up): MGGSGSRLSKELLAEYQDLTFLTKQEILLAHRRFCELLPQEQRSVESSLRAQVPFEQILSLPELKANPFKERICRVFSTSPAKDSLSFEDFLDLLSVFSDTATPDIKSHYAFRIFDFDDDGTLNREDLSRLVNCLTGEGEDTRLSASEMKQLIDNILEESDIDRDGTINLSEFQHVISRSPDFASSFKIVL
Summary of the method: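 Fluorescence polarization competition: CIB1-GST (1 uM final) preincubated with compound 15 min at room temperature, then FITC-labeled alphaIIb peptide (100 nM final) added for another 15 min. Polarization read at Ex 480/Em 540.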

Row | SMILES | Potency
1 | COc1ccc(C2c3ccc(OCc4ccccc4)cc3Oc3ncn(CCN4CCOCC4)c(=N)c32)cc1OC (centres undefined) | inactive
2 | O=C1CC(c2ccccc2)CC2=C1C1(CCCCC1)N=C(Nc1nc3ccccc3o1)N2 (centres undefined) | inactive
3 | Cc1cc(C)nc(NC(=S)N2CCN(c3ccc4ncccc4c3[N+](=O)[O-])CC2)c1 | inactive
4 | CCOC(=O)c1ccoc1-c1ccc2ncnc(NCc3csc(C)n3)c2c1 | inactive
5 | O=C(O)c1ccc2c(c1)C(=O)N([C@@H](C(=O)O)C(c1ccccc1)c1ccccc1)C2=O | inactive
6 | COc1ccccc1C(=O)NCCc1nc2ccccc2n1CCOc1ccc(C)cc1 | inactive
7 | Cc1ccc(CC(=O)Nc2nc(-c3ccc4c(c3)CCN4C(=O)c3ccccc3C)c(C)s2)cc1C | inactive
8 | CC1=C(C(=O)Nc2nc3ccccc3s2)C(c2nn(C)cc2Cl)N=C(Nc2nc3ccccc3o2)N1 (centres undefined) | inactive
9 | Cc1cccc(-n2cnc3cc(C(=O)N4CCCC(C)(C)C4)ccc32)c1 | inactive
10 | COc1ccc(C2Nc3ccccc3C(=O)N2Cc2ccccc2Cl)cc1COc1ccc(NC(C)=O)cc1 (centres undefined) | inactive
11 | O=S(=O)(c1ccc2c(c1)OCCCO2)N1CCN(S(=O)(=O)c2c(F)cccc2F)CC1 | inactive
12 | Cc1cc(C)nc(NC(=S)N2CCN(c3cc(Cl)cc(Cl)n3)CC2)c1 | inactive
13 | O=[N+]([O-])c1ccc([S+](=O)([O-])N2CCN([S+](=O)([O-])c3ccc4c(c3)OCCO4)CC2)c([N+](=O)[O-])c1 | inactive
14 | O=C(Nc1ccc(-n2cncn2)c(F)c1)Nc1nnc(-c2ccncc2)s1 | inactive
